# Calls of active or inactive are those of the source. How the calls were made is not given here.
# Assays:
# [1] = Brca1-Bard1 BiLC signal decrease – luminescence, single concentration, counter-screen for Mdm2/MdmX interaction inhibitor project, confirmation (AID 504668); conditions: Brca1/Bard1 bimolecular luciferase complementation counterscreen, at 8 µM, stronger effect = higher value
# [2] = NFkB reporter suppression in cystic fibrosis bronchial cells – cell-based, uHTS hits, panel, cytotoxicity readout, dose response (AID 624344); conditions: CF bronchial epithelial cells, PAF-induced NFkB reporter inhibition, with PAF, run 1; at 79 µM (top of the series) unless noted
# [3] = as above; conditions: CF bronchial epithelial cells, PAF-induced NFkB reporter inhibition, with PAF, run 2; at 79 µM (top of the series) unless noted
SMILES,inhibition [1],inhibition [2] [%],inhibition [3] [%]
FC(F)(F)c1nnc2c(Sc3ccc(Cl)cc3)nc3ccccc3n12,31.6% (active),98,109
C=C(C)COc1ccc(-c2[nH]ncc2-c2ccc(OC)cc2)c(O)c1,28.9% (active),114,105
COc1ccc(-c2csc3ncnc(NCCO)c23)cc1,26.2% (active),104,113
COc1ccc(-c2cncnc2-c2ccc(OC)cc2O)cc1,27.2% (active),101,93.5
Cc1cc(N2CCOCC2)c2c(N)c(Br)cc(C)c2n1,35.4% (active),118,97.8
COc1ccc(Cc2nnc(SCc3ccc([N+](=O)[O-])cc3)o2)cc1,28.9% (active),113,97.4
COc1ccc2cc(C(N)=O)c(=Nc3ccc(C)cc3)oc2c1,35.2% (active),87.6,75.7
CCc1c(C)nc2ccc(Br)cc2c1SCCC#N,23.1% (active),105,113
